Mtb FBA inh: Mtb FBA enzyme inhibitors, primary screen, biochemical, fluorescence, strain H37Rv. Fructose-bisphosphate aldolase (Mycobacterium tuberculosis (strain ATCC 25618 / H37Rv)), …. purified M. tuberculosis FBA, fluorescence read-out. inhibition, % at 1 µM. 2.3% of 360,000 active. AID 588726, 2011;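 also: 0% = vehicle and 100% = reference inhibitor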
Target sequence (P9WQA3 whole entry, looked up): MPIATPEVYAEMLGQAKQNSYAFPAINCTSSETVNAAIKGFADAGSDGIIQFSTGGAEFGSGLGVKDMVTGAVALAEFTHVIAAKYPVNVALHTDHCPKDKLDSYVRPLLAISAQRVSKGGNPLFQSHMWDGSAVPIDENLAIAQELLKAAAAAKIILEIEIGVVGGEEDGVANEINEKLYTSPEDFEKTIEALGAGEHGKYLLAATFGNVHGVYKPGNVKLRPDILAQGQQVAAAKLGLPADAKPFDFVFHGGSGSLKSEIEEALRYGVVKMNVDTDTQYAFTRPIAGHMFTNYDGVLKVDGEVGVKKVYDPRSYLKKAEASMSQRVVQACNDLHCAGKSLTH
PrPC TRFRET: inhibitors of human cell surface prion protein PrPC, primary screen, cell-based, TR-FRET; Major prion protein (Homo sapiens), P04156; TR-FRET read-out; 0.43% of 370,000 active; inhibition, % at 13.8 µM; AID 720596, 2013; in the data active = inhibition above about 24%; also: 0% = median of the test wells and 100% = reference compound wells
GDH-TPI counter-1: GDH-TPI coupling enzyme inhibitors, primary screen, artefact control for M. tuberculosis FBA inhibitor project, biochemical, absorbance, full deck; 1.2% of 360,000 active; inhibition, % at 4.8 µM; GDH-TPI coupled enzyme counterscreen, NADH absorbance; in the data active = inhibition above about 30%;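 also: 0% = DMSO wells and 100% = wells lacking the enzyme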
RecA splice inh: Mtb RecA intein splicing inhibitors, primary screen, biochemical, fluorescence, HTS | Protein RecA (Mycobacterium tuberculosis (strain ATCC 25618 / H37Rv)), P9WHJ3 | cell-free RecA intein splicing | inhibition, % (test concentration not listed) | 0.75% of 290,000 active | AID 2221, 2009; in the data active = inhibition above about 30%;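 also: 0% = vehicle wells and 100% = reference inhibitor control wells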
BJeLR lethal: MLPCN primary cell-based screen for lethality selective to Ras in HRASV12 cells; BJeLR (HRASV12) viability, CellTiter-Glo ATP luminescence, 48 h; inhibition, % (test concentration not listed); 0.17% of 300,000 active; in the data active = inhibition above about 50%
Mtb FBA inh conf: M. tuberculosis aldolase blockers, biochemical, fluorescence, strain H37Rv, confirmation. shares compounds with Mtb FBA inh. purified M. tuberculosis FBA, fluorescence read-out. inhibition, % at 1 µM. 78% of 5,600 active;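 also: 0% = vehicle wells and 100% = reference inhibitor wells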
GDH-TPI counter-2: GDH-TPI coupling enzyme inhibitors, artefact control for M. tuberculosis FBA inhibitor project, biochemical, fluorescence, high throughput | GDH-TPI coupled enzyme counterscreen | AID 652141, 2013 | inhibition, % at 1 µM | shares compounds with Mtb FBA inh | 81% of 5,600 active; in the data active = inhibition above about 10%
GDH-TPI DR: GDH-TPI coupling enzyme inhibitors, dose response, artefact control for M. tuberculosis FBA inhibitor project, biochemical, fluorescence, IC50; AID 652145, 2013; IC50, µM; GDH-TPI coupled enzyme assay, artifact counterscreen; 79% of 170 active; shares compounds with Mtb FBA inh; call rule not given here
* marks the source's active call; other numbers are inactive results; / = no result given; + = active, no number. This is a sample that favours compounds with a hit; in the whole collection about 4.2% have one here. Rule as the data show it, unless noted: active = inhibition above about 27%; inactive = the rest.

SMILES	Mtb FBA inh	PrPC TRFRET	GDH-TPI counter-1	RecA splice inh	BJeLR lethal	Mtb FBA inh conf	GDH-TPI counter-2	others
CNc1cncc(-c2c(OC)cccc2OC)n1	77*	1	8	/	/	+	+
CCOc1cccc(-c2c(C(=O)N/N=C(\C)c3cccs3)nnn2-c2nonc2N)c1	-2	0	11	0	-3	/	/
COc1cc(=O)n(C)c2c(O)cccc12	-2	-3	1	-44	6	/	/
CCN(C(=O)c1coc(=O)c(Br)c1)c1ccc2c(c1)OCO2	80*	-8	24	-2	-3	+	183*
c1ccc(-c2cn3ccccc3n2)cc1	35*	-1	4	/	/	8	3
COc1ccc(C2SCC(=O)N2c2c(C)n(C)n(-c3ccccc3)c2=O)c(OC)c1 (stereo not given)	-1	-1	3	-3	1	/	/
Clc1ccc(CN2CCN(c3ncc(Cc4ccccc4)cn3)CC2)c(Cl)c1	/	-5	/	/	/	/	/
O=C(CN1CCCC1)Nc1ccc(-c2nc3cc(NC(=O)CN4CCCC4)ccc3o2)cc1	107*	-8	24	2	16	30*	24*
O=c1oc(Nc2ccccc2Cl)nc2ccccc12	24	-2	3	2	-7	/	/
O=S1(=O)c2c(cccc2N2CC[C@@H](O)C2)O[C@@H]2CCN1C2	/	-4	/	/	/	/	/
Cc1ccccc1N1C(N)=NC(N)=NC1(C)C	76*	-5	7	0	-6	+	+
CCOC(=O)c1sc2nc(C)nc(NCCc3ccccn3)c2c1C	71*	6	3	2	10	22	12*
C[C@H](O)[C@@H]1CN2CCc3c([nH]c4c(-c5ccccc5)cccc34)[C@@H]2C[C@@H]1N(C)C(=O)NC1CCCCC1	/	-4	/	/	/	/	/
Cc1cccn2c(=O)c3cc(C(=O)N4CCOCC4)n(C)c3nc12	66*	-2	17	-22	-14	-10	-11
NC(=O)c1c(NC(=O)C(=O)N2CCOCC2)sc2c1CCCC2	-4	-7	20	-3	7	/	/
CC(C)OC(=O)N(C)C[C@H]1OCc2cn(nn2)CCCC(=O)N([C@@H](C)CO)C[C@@H]1C	/	-7	/	/	/	/	/
COC(=O)[C@]12C[C@H](CC(=O)NCCCN3CCCC3=O)C(=O)N(Cc3ccccc3)C1=C[C@H](C(C)C)O[C@@H]2C1CC1	/	-7	/	/	/	/	/
COc1ccc2oc(C(=O)OCC(=O)NCC3CCCO3)c(C)c2c1 (stereo not given)	36*	-3	9	-3	-14	91*	81*
Cc1cc(OCC(=O)NCCCn2ccnc2)c2c(C)c(C)c(=O)oc2c1	76*	-4	4	-5	-1	38*	29*
CCN(C(=O)C1CC1)C1CCS(=O)(=O)C1 (stereo not given)	35*	0	-6	1	-1	121*	106*
CNC(=O)[C@@H]1CC=C[C@@H]2CCN(c3ccccc3)C(=O)[C@@H]21	/	-1	/	/	/	/	/
COc1ccc2nc3oc(C(=O)N4CCC(C(N)=O)CC4)cc3cc2c1	98*	-26	26	-2	2	+	154*
CCN1CCN(CCCNC(=O)c2ccc3c(c2)N(Cc2ccc(C)cc2)CCS3)CC1	76*	/	9	-10	7	131*	102*
Cc1ccc2cc(-c3noc(C4CCCO4)n3)c(=O)[nH]c2c1 (stereo not given)	37*	5	16	2	4	42*	45*
O=C(Nc1ccc(OC(F)(F)F)cc1)Nc1c(-c2ccc(C(F)(F)F)cc2)nc2ncccn12	/	6	/	/	/	/	/

Screening data deposited in PubChem by several laboratories.
